SMILES strings stand for the structures. Records with an inconclusive call do not appear. The source made the active and inactive calls. Unless noted, the call rests on the fitted dose curve.

Here are results for 35 compounds from PubChem BioAssay (NCATS).

Assay [1] can be described thus: qHTS for Inhibitors of the Functional Ribonucleoprotein Complex (vRNP) of Lassa (LASV) Arenavirus: LASV Primary Screen - GLuc reporter signal (AID 1347082; calls by dose curve; tested in HEK293 reporter line; further: nearly all actives have a fitted effect of over 60% in size).
Assay [2] in a line: qHTS for Inhibitors of the Functional Ribonucleoprotein Complex (vRNP) of Lassa (LASV) Arenavirus: Viability assay - alamar blue signal for LASV Primary Screen (AID 1347083; calls by dose curve; tested in HEK293 reporter line; further: nearly all actives have a fitted effect of over 80% in size). For orientation: qHTS replaces the single test concentration by a dilution series.
The nature of assay [3]: qHTS for Inhibitors of the Functional Ribonucleoprotein Complex (vRNP) of Lymphocytic Choriomeningitis Arenaviruses (LCMV): Viability assay - alamar blue signal for LCMV Primary Screen (AID 1347085; calls by dose curve; tested in HEK293 reporter line; further: nearly all actives have a fitted effect of over 80% in size).
Assay [4] deals with Nucleoprotein (Lymphocytic choriomeningitis virus (strain Armstrong)) (UniProt P09992). Description: qHTS for Inhibitors of the Functional Ribonucleoprotein Complex (vRNP) of Lymphocytic Choriomeningitis Arenaviruses (LCMV): LCMV Primary Screen - GLuc reporter signal (AID 1347086). Further: nearly all actives have a fitted effect of over 70% in size.
Potency means the concentration at half of the fitted maximal effect.

Chain of Nucleoprotein (Lymphocytic choriomeningitis virus (strain Armstrong)) (P09992 whole entry, looked up): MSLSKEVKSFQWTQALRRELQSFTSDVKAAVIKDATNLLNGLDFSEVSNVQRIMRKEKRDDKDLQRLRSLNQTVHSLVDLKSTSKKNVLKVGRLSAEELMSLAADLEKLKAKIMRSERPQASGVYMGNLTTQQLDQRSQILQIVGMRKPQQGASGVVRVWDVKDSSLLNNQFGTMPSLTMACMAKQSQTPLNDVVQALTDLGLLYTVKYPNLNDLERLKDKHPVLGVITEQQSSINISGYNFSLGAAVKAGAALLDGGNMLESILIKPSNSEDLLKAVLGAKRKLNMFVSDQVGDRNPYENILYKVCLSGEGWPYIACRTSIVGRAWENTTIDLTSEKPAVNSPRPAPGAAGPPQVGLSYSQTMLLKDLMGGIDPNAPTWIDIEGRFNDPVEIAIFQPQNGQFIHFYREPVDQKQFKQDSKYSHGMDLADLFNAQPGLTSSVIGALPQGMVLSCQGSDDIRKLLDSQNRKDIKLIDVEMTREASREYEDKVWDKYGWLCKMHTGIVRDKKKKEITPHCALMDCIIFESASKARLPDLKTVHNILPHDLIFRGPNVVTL

Turning to `O=C(O)CNC(=O)CNC(=O)CNC(=O)CSC(=O)c1ccccc1`, the Potency entry in assay [1], in assay [2], in assay [3] and in assay [4] was “inactive” each time.

In the case of `CC(=O)N[C@@H](CCC(N)=O)C(=O)O`, the Potency entry in assay [1], in assay [2], in assay [3] and in assay [4] was “inactive” each time.

Turning to `Cc1cccc(C)c1NC(=O)c1ccc(N)cc1`, the Potency entry in assay [1], in assay [2], in assay [3] and in assay [4] was “inactive” in each case.

For the compound `CC(C)C(C)(C)C(C)(C)C(C)(C)S`, the Potency entry in assay [1], in assay [2], in assay [3] and in assay [4] was “inactive” each time.

Take `Cc1cccc(C#Cc2ccccc2)n1`: the Potency result in assay [1], in assay [2], in assay [3] and in assay [4] was “inactive” each time.

As to `OCc1c[nH]c2ccccc12`, the Potency result in assay [1], in assay [2], in assay [3] and in assay [4] was “inactive” in each case.

With `CC1(C)Cc2c(-c3ccccc3)c(-c3ccc(Cl)cc3)c(CC(=O)O)n2C1`, the Potency result in assay [1], in assay [2], in assay [3] and in assay [4] was “inactive” throughout.

In the case of `CC(=O)N[C@@H](Cc1ccc(O)cc1)C(=O)O`, the Potency entry in assay [1], in assay [2], in assay [3] and in assay [4] was “inactive” in each case.

Turning to `CCCCC(CC)COC(=O)/C=C/c1ccc(OC)cc1` (stereo not given), the Potency entry in assay [1], in assay [2], in assay [3] and in assay [4] was “inactive” in each case.

Regarding `CC1=C(C/C=C(\C)CCC[C@H](C)CCC[C@H](C)CCCC(C)C)C(=O)c2ccccc2C1=O`, the Potency result in assay [1], in assay [2], in assay [3] and in assay [4] was “inactive” throughout.

With `CC(C)(c1ccc(O)cc1)c1ccc(O)cc1`, the Potency result in assay [1], in assay [2], in assay [3] and in assay [4] was “inactive” throughout.

As for `S=c1[nH]c2ccccc2s1`, the Potency result in assay [1], in assay [2], in assay [3] and in assay [4] was “inactive” throughout.

On to `CCOC(=O)C(C)Oc1cccc2c(=O)n(CC(=O)Nc3ccc4c(c3)OCCO4)ccc12` (stereo not given), for which the Potency result in assay [1], in assay [2], in assay [3] and in assay [4] was “inactive” throughout.

As for `C=C1C(=CC=C2CCC[C@]3(C)[C@@H]([C@H](C)C=C[C@H](C)C(C)C)CC[C@@H]23)C[C@@H](O)C[C@@H]1O`, the Potency entry in assay [1] and in assay [4] was “inactive” throughout. Also, the Potency in assay [2] and in assay [3] was 13700 nM (active) throughout.

In the case of `C#CC(C)(CC)OC(=O)c1ccccc1C(=O)O` (stereo not given), the Potency result in assay [1], in assay [2], in assay [3] and in assay [4] was “inactive” each time.

For the compound `COc1ccc2c(c1)c1c3n2CCN(C)C3=NCC1`, the Potency result in assay [1], in assay [2], in assay [3] and in assay [4] was “inactive” in each case.

With `CC1(C)SCCN(S(=O)(=O)c2ccc(OCC#CCO)cc2)[C@@H]1C(=O)NO`, the Potency entry in assay [1], in assay [2], in assay [3] and in assay [4] was “inactive” each time.

As for `CN(C)CCN(C)C(=O)c1ccc(NC(=O)Nc2ccc(-c3nc(N4CCOCC4)c4ccn(CC(F)(F)F)c4n3)cc2)cc1`, the Potency is 48.5 nM (active) in assay [1], 48.5 nM (active) in assay [2], 43.2 nM (active) in assay [3] and 76.9 nM (active) in assay [4].

With `O=c1cc(-c2ccccc2)oc2ccccc12`, the Potency result in assay [1], in assay [2], in assay [3] and in assay [4] was “inactive” in each case.

Take `N=C1N=C(N)c2cc3ccccc3cc21`: the Potency entry in assay [1], in assay [2], in assay [3] and in assay [4] was “inactive” in each case.

For `CCCCCCCCCCCCCC(=O)N[C@H](CO)[C@H](O)c1ccc([N+](=O)[O-])cc1`, the Potency result in assay [1], in assay [2], in assay [3] and in assay [4] was “inactive” in each case.

Take `O=C(O)[C@H](Cc1c[nH]c2ccccc12)N1C(=O)c2ccccc2C1=O`: the Potency result in assay [1], in assay [2], in assay [3] and in assay [4] was “inactive” in each case.

In the case of `CCC=CC[C@H]1C(=O)CC[C@@H]1CC(=O)OC`, the Potency entry in assay [1], in assay [2], in assay [3] and in assay [4] was “inactive” in each case.

Take `CS(=O)(=O)Oc1ccc2c(NC(N)=O)c(C(=O)c3ccc(Cl)cc3Cl)oc2c1`: the Potency result in assay [1] and in assay [4] was “inactive” each time. Also, the Potency in assay [2] and in assay [3] was 27300 nM (active) each time.

As for `CCNC(=O)c1noc(-c2cc(C(C)C)c(O)cc2O)c1-c1ccc(CN2CCOCC2)cc1`, the Potency in assay [1] was 611 nM (active); in assay [2], 273 nM (active); in assay [3], 544 nM (active); in assay [4], 306 nM (active).

`O=C(O)CCC1CCC(c2cc(F)ccc2F)(S(=O)(=O)c2ccc(Cl)cc2)CC1` (stereo not given): the Potency result in assay [1], in assay [2], in assay [3] and in assay [4] was “inactive” in each case.

For `CCCCCCCCCCC(CO)CCCCCCCC` (stereo not given), the Potency result in assay [1], in assay [2], in assay [3] and in assay [4] was “inactive” in each case.

Consider `Nc1ccc(-c2ccc3ncc4ccc(=O)n(-c5cccc(C(F)(F)F)c5)c4c3c2)cn1`, for which the Potency in assay [1] is 2.4 nM (active); in assay [2], 2.7 nM (active); in assay [3] it was 5.4 nM (active); in assay [4], 5.4 nM (active).

Turning to `CCN1CCc2nc(N)oc2CC1`, the Potency result in assay [1], in assay [2], in assay [3] and in assay [4] was “inactive” each time.

Turning to `COc1cc(N2CCC(N3CCN(C)CC3)CC2)ccc1Nc1ncc(Cl)c(Nc2ccccc2S(=O)(=O)C(C)C)n1`, the Potency result in assay [1], in assay [2], in assay [3] and in assay [4] was “inactive” each time.

Regarding `COc1cc(Oc2ccnc3cc(OC)c(OC)cc23)ccc1NC(=O)NC(C)c1nccs1` (stereo not given), the Potency result in assay [1], in assay [2], in assay [3] and in assay [4] was “inactive” throughout.

For `Cc1c(C(=O)Nc2ccc(N3C[C@@H](C)O[C@@H](C)C3)nc2)cccc1-c1ccc(OC(F)(F)F)cc1`, the Potency result in assay [1], in assay [2], in assay [3] and in assay [4] was “inactive” in each case.

With `CCCCCCCCCCCCCC(=O)OC(C)C`, the Potency result in assay [1], in assay [2], in assay [3] and in assay [4] was “inactive” in each case.

For `COc1cc2c(Oc3ccc(-c4cnc(Nc5ccc(F)cc5)n(C)c4=O)cc3F)ccnc2cc1OCCCN1CCOCC1`, the Potency in assay [1] was 21700 nM (active); in assay [2] it was 15300 nM (active); in assay [3], 21700 nM (active); in assay [4], 24300 nM (active).

`CC(C)[C@]12O[C@@H]1[C@@H]1O[C@]13[C@]1(O[C@H]1C[C@@H]1C4=C(CC[C@@]13C)C(=O)OC4)[C@H]2O`: the Potency entry in assay [1], in assay [2], in assay [3] and in assay [4] was “inactive” in each case.
